Assay results: PubChem BioAssay (NCI)
This is part of a sample that, as a whole, favours compounds with a hit. Of some 83,000 tested, about 20% had one in any assay.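 Note: values are percent growth. 100 is the growth of untreated cells, values between 100 and 0 indicate rising inhibition; between -100 and 0 indicates cell death.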 A number with no mark means an inactive call. Calls of active or inactive are those of the source. How the source made its calls: active means growth percent below 10; inactive means the rest.

Tests used:
Experiment in all cases: NCI-60 one-dose screen, 48 h (100 = growth as untreated, 0 = no growth, -100 = all killed)
Conditions in all cases: 10 µM unless noted
SK-MEL-2 melanoma = tested on: SK-MEL-2 melanoma
SN12C renal = tested on: SN12C renal
UO-31 renal = tested on: UO-31 renal
TK-10 renal = tested on: TK-10 renal
ACHN renal = tested on: ACHN renal
CAKI-1 renal = tested on: CAKI-1 renal
A498 renal = tested on: A498 renal
CCRF-CEM leukemia = tested on: CCRF-CEM leukemia
MOLT-4 leukemia = tested on: MOLT-4 leukemia
SR leukemia = tested on: SR leukemia
RPMI-8226 leukemia = tested on: RPMI-8226 leukemia
OVCAR-8 ovarian = tested on: OVCAR-8 ovarian
OVCAR-5 ovarian = tested on: OVCAR-5 ovarian
OVCAR-4 ovarian = tested on: OVCAR-4 ovarian
SK-OV-3 ovarian = tested on: SK-OV-3 ovarian
IGROV1 ovarian = tested on: IGROV1 ovarian
HS 578T breast = tested on: HS 578T breast
NCI/ADR-RES ovarian = tested on: NCI/ADR-RES ovarian
OVCAR-3 ovarian = tested on: OVCAR-3 ovarian

| SMILES | growth (SK-MEL-2 melanoma) | growth (SN12C renal) | growth (UO-31 renal) | growth (TK-10 renal) | growth (ACHN renal) | growth (CAKI-1 renal) | growth (A498 renal) | growth (CCRF-CEM leukemia) | growth (MOLT-4 leukemia) | growth (SR leukemia) | growth (RPMI-8226 leukemia) | growth (OVCAR-8 ovarian) | growth (OVCAR-5 ovarian) | growth (OVCAR-4 ovarian) | growth (SK-OV-3 ovarian) | growth (IGROV1 ovarian) | growth (HS 578T breast) | growth (NCI/ADR-RES ovarian) | growth (OVCAR-3 ovarian) |
| --- | --- | --- | --- | --- | --- | --- | --- | --- | --- | --- | --- | --- | --- | --- | --- | --- | --- | --- | --- |
| Clc1nc(-c2cccnc2)nc2sc3c(c12)CCCCCC3 | 105% | 99.6% | 101% | 103% | 105% | 93.8% | 94.1% | 83.4% | 90% | 87.6% | 96.9% | 103% | 102% | 97.1% | 102% | 107% | 109% | 106% |  |
| CCC1=C[C@@H]2CN(C1)Cc1c([nH]c3ccccc13)[C@@](C(=O)OC)(c1cc3c(cc1OC)N(C=O)[C@H]1[C@@](O)(C(=O)OC)[C@H](OC(C)=O)[C@]4(CC)[C@@H]5C[C@@H]5CN5CC[C@]31[C@@H]54)C2 | 18% | 21.9% | 28.7% | 49.2% | 35.6% | 8.29% (active) | -8.16% (active) | 8.71% (active) | 13.4% | 9.37% (active) | -6.79% (active) | 8.45% (active) | 44.2% | 47% | 5.16% (active) | 30.8% | 26.3% | -28.8% (active) |  |
| COc1cc(Cn2c(SCCC(=O)Nc3ccc(F)cc3)nc3ccccc3c2=O)cc(OC)c1OC | 81.3% | 82.9% | 53.7% | 101% | 81.9% | 74% | 63.3% | 86.8% | 49% | 56.7% | 74.9% | 84.1% | 94.1% | 85% | 95% | 77.8% | 86.2% | 83.5% |  |
| Cc1cc(C)c(S(=O)(=O)N2CCN(c3cc4c(cc3F)c(=O)c(C(=O)O)cn4C3CC3)CC2)c(C)c1 | 90.5% | 13.9% | 16.1% | 86.5% | 51.3% | 67.1% | 63% | 37.3% | 61% | 39.1% | 22.4% | 59.5% | 42.2% | 75.6% | 81.6% | 35.7% |  | 69.9% | 91.3% |
| O=[N+]([O-])c1cc(S(=O)(=O)OCC2CO2)ccc1Cl (stereo not given) | 88.4% | 103% | 89.7% | 114% | 98.5% | 104% | 121% | 76.7% | 95.3% | 1.01% (active) | 63.6% | 87.5% | 111% | 106% | 104% | 52.6% | 101% | 108% | 108% |
| CC(=O)Nc1nc(C(=O)N2N=C(C)/C(=C/c3cccs3)C2=O)cs1 | 98.4% | 110% | 84% | 107% | 113% | 98.6% | 115% | 92.4% | 79.1% | 91.9% | 97.4% | 103% | 115% | 106% | 99.4% | 97.1% | 114% | 112% |  |
| CC(=O)C1CCC(C)=CC1=O (stereo not given) | 94.3% | 99% | 80.3% | 97.7% | 98.4% | 96.5% | 87.6% | 100% | 88.3% | 101% | 100% | 100% | 103% | 107% | 100% | 102% | 122% | 95.6% | 108% |
| CC(=O)Nc1ccc(S(=O)(=O)N2C(=O)CCC2C(=O)Nc2ccc(Br)cc2)cc1 (stereo not given) | 36.1% | 49.9% | 21.9% | 63.6% | 45.3% | 32.3% | 16.8% | 2.98% (active) | 5.48% (active) | 16.9% | 10.1% | 47.5% | 77.5% | 25.5% | 69.2% | 37.4% | 56.6% | 41.8% | 24.4% |
| COc1cc(Cn2c(SCC(=O)Nc3cc(OC)c(OC)c(OC)c3)nc3ccccc3c2=O)cc(OC)c1OC | 75.1% | 82% | 80.4% | 67.9% | 33.4% | 95.5% | 62.4% | 101% | 89.4% | 66.6% | 96% | 81% | 88.8% | 89.8% | 51.2% | 72.6% | 48.4% | 99.5% |  |
| CCN(CC)c1cc(/C=C/c2ccc(OC)c(OC)c2)nc2cc(F)c(F)cc12 | -58.2% (active) | 57% | 75.3% | -28.6% (active) | -50.9% (active) | 46.8% | -2.91% (active) | 29.7% | 49.2% | 10.7% | 99.1% | 36% | 88.7% | 87.2% | -39.5% (active) | 19.2% | 2.13% (active) | 41.2% |  |
| COc1ccc(-c2nnc(COc3ccc(NC(=O)Nc4ccc(Cl)c(C(F)(F)F)c4)cc3F)o2)cc1 | -7.3% (active) | 21.2% | 2.2% (active) | 35% | -23.2% (active) | 4.77% (active) | -1.59% (active) | 0.195% (active) | 2.69% (active) | -30.1% (active) | -26.2% (active) | 14.5% | 8.75% (active) | 20.2% | 22.1% | 26% | 19.1% | 5.91% (active) | -0.826% (active) |
| COc1cc(NS(C)(=O)=O)ccc1Nc1c2ccc([N+](=O)[O-])cc2nc2c(C)cccc12 | 25.4% | 2.9% (active) | -3.4% (active) | 5.21% (active) | -30.9% (active) | -21.2% (active) | -23.5% (active) | -11.8% (active) | -8.62% (active) | 15.6% | -19.8% (active) | 13.7% | 36.8% | 49.1% | 11.2% | -2.46% (active) | 58.4% | 58.6% | -13% (active) |
| Nc1c(C(=O)Nc2cccc([N+](=O)[O-])c2)sc2nc3c(cc12)C(O)CCC3 (stereo not given) | 26.2% | 65.8% | 69% | 76.6% | 92.1% | 66.7% | 27.6% | 37.2% | 42.2% | 21% | 52% | 82.3% | 78.7% | 80.2% | 46.3% | 52.5% | 71.8% | 47.8% | 33.1% |
| c1ccn2nnnc2c1 | 104% | 92.7% | 94.5% | 96.4% | 111% | 97.9% | 101% | 99.7% | 101% | 96.5% | 102% | 105% | 105% | 103% |  | 113% | 105% | 102% | 70.6% |
| COc1cc(CCn2nnc3c(NCCCCO)ncnc32)cc(OC)c1 | 124% | 102% | 86.4% | 119% | 106% | 92.7% | 89% | 95% | 112% | 96.4% |  | 101% | 121% | 99.2% | 111% | 109% | 101% |  | 107% |
| COc1ccc2c(c1)C(=O)/C(=C/c1ccc(O)cc1)O2 | 81.2% | 76.8% | -97.4% (active) | 75.1% | 96.4% | 71.8% | 94.8% | 104% | 62.8% | 74.1% | 35.1% | 93.1% | 103% | 85.2% | 104% |  | 73.5% | 104% | 48.7% |
| CCCCCCCCCCn1cc[n+](C)c1 | 13.1% | 19.4% | 65.7% | -1.53% (active) | 45% | 28.8% | 12.4% | 111% | 78.6% | 104% |  | 11.5% | 45.6% | 22.7% | 44.5% |  | 30.3% | 82.2% | 45.9% |
